# Assay outcomes: PubChem, National Center for Advancing Translational Sciences (NCATS)
# CRE Fsk mod: Cell signaling CRE-BLA (Fsk stim); CHO CRE-bla reporter (cAMP response element driving beta-lactamase), forskolin EC10, beta-lactamase ratio; Potency, µM (titrated, usually from 38.2 µM), without a hit: at the highest dose activity change, negative = inhibition, usual class: activators; actives 2.5% (n = 71,000); AID 662, 2007; active means well fitted activation curve with a large enough effect in the signal ratio, with a control signal flat, not every such curve was filed as active; inconclusive means small, poorly fitted or top-dose-only effect, or effect the other way, or a change in a side signal; the % refers to the signal ratio; further: % of control where 0% means no effect
#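 Modulation of forskolin-driven signalling is measured in CHO cells carrying a CRE-controlled beta-lactamase reporter. Cells are stimulated with EC10 NKH 477 in the presence of titrated compound for 3 h at 37 °C, then loaded with CCF4 for 2 h at room temperature.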
# IkB signaling: IkB Signaling. ABC-DLBCL IkBa-CBG/CBR dual luciferase ratio, 4 h; response scale: scaled: untreated 0%, proteasome inhibitor 100%. actives 0.04% (n = 110,000). Potency, µM (doses to about 57.1 µM), without a hit: at the top dose IkBa stabilization activation; active means well fitted curve in the direction sought with a large enough effect in the signal ratio, not every such curve was filed as active; inconclusive means small, poorly fitted or top-dose-only effect, or a change in a side signal; the % refers to the signal ratio;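 further: the direction sought is a rising ratio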
#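 Curves were fitted separately to fusion (green), unfused (red) and ratio luminescence, then classed by r2, magnitude and activity. Cells: OCI-Ly3, 4 h compound plus doxycycline at 37C; 10 uM MG-132 defined full response.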
# Imprint erasure: qHTS Assay for Compounds that Induce Erasure of Genomic Imprints. mouse ES Peg3-LacZ reporter, beta-gal luminescence, 40 h. Potency, µM (highest dose often 60.7 µM), without a hit: top-dose activity change, positive = activation, usual class: activators. actives 0.02% (n = 110,000). AID 1948, 2009
#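 Readout: BetaGlo luminescence (5 min, room temp) for LacZ from the normally silent maternal Peg3 allele in female Peg3LacZ-Neo ES cells. Cells 300/well, 40 h, 37C, 5% CO2. Data normalized per plate to negative controls.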
# ERK AVP block: qHTS Assay for Inhibitors of the ERK Signaling Pathway using a Homogeneous Screening Assay. HEK293-V1b, vasopressin-stimulated pERK AlphaScreen. Potency, µM (titrated, usually from 57.5 µM), inactives show top-dose activity, negative = inhibition, usual class: inhibitors. actives 0.99% (n = 72,000). AID 995, 2007; further: on the % scale 0 is the no-effect control and ±100 the full control effect; nearly all actives have a fitted effect of over 55% in size
#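 Overnight-seeded V1b-HEK293 cells in 1% FBS got compound, then vasopressin (25 nM final, 5 min, 37C), then lysis buffer. AlphaScreen detection of phospho-ERK; activity normalized to basal and full-stimulation controls.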
# An asterisk follows results filed as active; ? = inconclusive; · = no result shown; [ ] = another dose, or the depositor's remark. Many of the other results were omitted from the sample, so hits are more common in it than they were. Unless noted, the call rests on the fitted dose curve; in most records, active means well fitted curve in the direction sought with a large enough effect; inconclusive means small, poorly fitted or top-dose-only effect, or another doubt; inactive means no such curve, though single readings can be large; an effect the other way counts as inactive or inconclusive. Potency means the concentration at half of the fitted maximal effect.
SMILES,CRE Fsk mod,IkB signaling,Imprint erasure,ERK AVP block
CC(=O)OCC(=O)[C@@]1(O)CC[C@@H]2[C@@H]3CCC4=CC(=O)CC[C@@]4(C)[C@H]3C(=O)C[C@]21C,0%,6%,·,·
NC(=O)C1(c2ccccc2)CCOCC1,-10%,3%,-3%,-5%
NC(=O)c1ccccc1NC(=O)CS(=O)(=O)Cc1ccccc1,13µM*,-3%,-17%,-22%
COc1ccc(Oc2ncc3nc(C)c(=O)n(Cc4cccs4)c3n2)cc1,10µM*,3%[11.4 µM],·,-4%
CCCn1c(-c2ccc(F)cc2)nc2c(NCCCCN(C)C)nc(C)nc21,8%,·,-10%,-7%
C=C1CC[C@@H](O)C/C1=C/C=C1\CCC[C@]2(C)[C@@H]1CC[C@H]2[C@@H](C)CCCC(C)C,-1%,2%[11.4 µM],·,·
CC(C)(C)c1onc(OCP(=O)(O)O)c1C[C@@H](N)C(=O)O,1%,2%,·,18%
CCSc1nc2c(c(=O)[nH]c(=O)n2C)n1C/C=C(/C)Cl,2.5µM*,0%,?,?
COc1ccc2c(c1OC)C(=O)N(c1ccccn1)C2,10µM*,4%,-72%,3%
CC(=O)OCC(=O)[C@@]1(O)CCC2C3CCC4=CC(=O)CC[C@]4(C)C3C(O)C[C@]21C (stereo partly drawn),·,·,1%,3%
Cc1ccc2nc3c(cc(C(=O)NCC4CCCO4)c(=N)n3CCCOC(C)C)c(=O)n2c1 (stereo not drawn),10µM*,1%,5%,?
Cc1ccc2c(c1)c1c3n2CCN(C(=O)c2cccc(C(F)(F)F)c2)C3CCC1 (stereo not drawn),·,0%,3%[10.9 µM],·
CCNc1cc(=O)n(C)c(=O)n1C,10µM*,1%,-1%,0%
Cc1nn(C)cc1CNC(=O)c1cnn2c(C(F)F)cc(C3CC3)nc12,4µM*,-1%,-2%,7.9µM*
COC(=O)[C@H](CCSC)NC(=O)C/C=C\[C@@H](C)[C@@H](CO)OC,·,·,·,11%[11.5 µM]
Cc1ccc(Cl)cc1,-10%,-1%,-1%,7%
CCOC(=O)CSC(CC)C(=O)Nc1nnc(C(C)C)s1 (stereo not drawn),10µM*,1%,-7%,·
COc1ccccc1CNc1nc(-c2ccc(C(=O)N(C)C)cc2)nc2ccccc12,?,-4%[11.4 µM],-26%,-7%
CCNc1ncc2nc(C)c(=O)n(C3CC3)c2n1,16%,1%[11.4 µM],?,?
CCNc1ncc2nc(-c3cc(F)cc(F)c3)c(=O)n(C3CC3)c2n1,?,0%[11.4 µM],-4%,6%
CCC(C(=O)Nc1cc(C)nn1-c1nc(C)cc(C)n1)c1ccccc1 (stereo not drawn),13µM*,0%,-14%,?
COc1ccc(Cl)cc1NC(=O)NC(C)c1ccncc1 (stereo not drawn),-10%,1%,4%,-13%
CNC(=O)[C@H]1O[C@@H](n2cnc3c(N)ncnc32)[C@H](O)[C@H]1O,·,·,-9%,·
COCCn1c(=O)c(CCc2ccccc2)nc2cnc(N3CCOCC3)nc21,13µM*,-2%[11.4 µM],4µM*,-5%
Cc1oc2nc(SCC(=O)NC3CCCCC3)nc(N)c2c1C,13µM*,0%,?,-21%
SMILES,CRE Fsk mod,IkB signaling,Imprint erasure,ERK AVP block
Cc1cc(N2CCC(C)CC2)n2nc(C)c(-c3ccccc3)c2n1,9%,1%,0%,10%
COc1ccc(C2CC(=O)c3cnc(NC(=O)c4cccc(OC)c4)nc3C2)cc1 (stereo not drawn),-7%,?,-48%,-13%
O=Nc1c(-c2c(O)[nH]c3cc(Br)ccc23)[nH]c2ccccc12,·,·,-42%,10µM*
COc1ccc2[nH]cc(CCNc3ccnc(-c4ccccc4Cl)n3)c2c1,?,2%[11.4 µM],?,40µM*
CC(=O)c1c(C)[nH]c(C(=O)OCc2nnc(-c3ccccc3)o2)c1C,15%,?,-12%,25µM*
Cc1cc2n(n1)C(c1ccco1)Nc1ccccc1-2 (stereo not drawn),3.2µM*,1%,3%,13%
CO/N=C\[C@@H](NS(=O)(=O)c1ccc(C)cc1)[C@H](C)/C=C\CC(=O)OC,·,·,·,5%[11.5 µM]
Cc1cnc(CNc2nc(-c3ccccc3C)nc3ccccc23)cn1,?,1%[11.4 µM],-11%,1%
N#Cc1cccc(-c2nccc(-n3ccnc3)n2)c1,2.5µM*,-1%[11.4 µM],4%,?
CC1CCCCN1c1nc(-c2ccncc2)nc2ccccc12 (stereo not drawn),7.9µM*,?,-17%,32µM*
Cc1sc2nc(CN3CCOCC3)nc(Oc3ccc(NC(=O)c4ccco4)cc3)c2c1C,3.2µM*,0%,-14%,-25%
Clc1cccc(-c2cc3nc4c(c(N5CCOCC5)n3n2)CCCC4)c1,?,?,-6%,-12%
CCCCc1c(C)nn(-c2nnc3c4ccccc4n(CC)c3n2)c1C,?,4%,-22%,20µM*
Cc1oc2c(O)c(O)ccc2c(=O)c1-c1cnn(-c2ccccc2)c1,-11%,?,-26%,-10%
COc1ccc(-c2nc3cnc(Oc4cccc(Cl)c4)nc3n(CCC#N)c2=O)cc1,?,-1%[11.4 µM],-7%,5%
Cn1c(=O)[nH]c(=O)c2c1nc(N(CCO)Cc1ccccc1)n2CCCc1ccccc1,?,-4%,-4%,-17%
Cc1c(C(=O)NCc2ccc(F)cc2)sc2nc(-c3ccccc3)cn12,·,2%,-2%[10.9 µM],·
Cc1nc(-c2cnn(-c3ccccc3)c2)c2cc(C)oc2n1,4µM*,-2%,13%,-13%
Cc1nc(NCc2ccco2)c2oc3ccccc3c2n1,7.9µM*,-3%,-16%,25µM*
Cc1cnc(CNc2cc(-c3ccccc3Cl)ncn2)cn1,7%,-4%[11.4 µM],?,-21%
COc1ccccc1-n1cnc2cc(NCc3ccco3)ccc21,13µM*,?,-30%,-15%
COc1ccc2[nH]c(=O)c(CN(CC3CCCO3)C(=O)Nc3ccc(F)cc3)cc2c1 (stereo not drawn),18%,?,-23%,13µM*
Cc1ccc(C(=O)C2CCN(CC(=O)Nc3ccc4c(c3)OCCO4)CC2)cc1,-5%,?,-12%,-11%
CCN1C(=O)[C@H]2[C@H]3[C@H](O)[C@H](O)C/C(=N/OCC(C)C)[C@@H]3CC[C@@H]2C1=O,·,·,·,7%[11.5 µM]
CCOC(=O)c1sc2nc(CC(=O)OC)nc(NCc3ccco3)c2c1C,10µM*,2%,-29%,5%
CCOc1ccc(C(C)=O)cc1Cn1nc(C(=O)O)c2ccccc2c1=O,6.3µM*,1%,8%,?
CCCC(=O)N1CCN(c2ccc(NC(=O)c3cc4ccccc4o3)cc2Cl)CC1,?,?,-26%,7.9µM*
CC(C)c1cccc2nc3c(c(C(C)(C)C)c12)Cn1c-3cccc1=O,10µM*,·,-20%,45%
